Screening results from PubChem BioAssay.
Bfl-1 A1 inh: inhibitors of the anti-apoptotic protein A1, read as caspase activation. MEF A1-2A-BIM cells, Caspase-Glo 3/7 luminescence, 3 h; percent of clofoctol response, vehicle zero. caspase activation, % (test concentration not listed). 0.066% of 330,000 active;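 active means over half of replicate activation scores above 10%, or exactly half above 10 with the replicate mean above 10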
dFosB activator: enhances mouse delta FosB homodimer DNA binding. purified delta FosB, TAMRA-CDK5 oligo fluorescence polarization; percent of positive-control signal above neutral wells. 0.99% of 340,000 active. P13346. activation, % at 25 µM;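 active means mean activation above about 17%, with every replicate also reaching it, limit read from the data, passing the limit was not always enough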
Vif imaging: blocks HIV Vif function. 0.35% of 340,000 active. inhibition, % at 7.49 µM. HEK293T cells, Vif self-association by quenched fluorescence, imaging, 24 h. AID 602346; in the data active means inhibition above about 50%, passing the limit was not always enough
Neddyl block: blocks human cullin neddylation; P61081+Q13564; TR-FRET cullin neddylation, biochemical; inhibition, % at 25 µM; 0.58% of 360,000 active; AID 651699; in the data active means inhibition above about 36%
Target sequence (P61081 whole entry, looked up): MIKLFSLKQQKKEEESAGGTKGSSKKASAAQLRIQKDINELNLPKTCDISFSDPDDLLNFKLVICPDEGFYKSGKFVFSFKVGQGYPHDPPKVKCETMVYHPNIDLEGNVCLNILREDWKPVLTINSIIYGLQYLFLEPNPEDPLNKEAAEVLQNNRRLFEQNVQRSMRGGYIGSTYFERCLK
Target sequence (Q13564 whole entry, looked up): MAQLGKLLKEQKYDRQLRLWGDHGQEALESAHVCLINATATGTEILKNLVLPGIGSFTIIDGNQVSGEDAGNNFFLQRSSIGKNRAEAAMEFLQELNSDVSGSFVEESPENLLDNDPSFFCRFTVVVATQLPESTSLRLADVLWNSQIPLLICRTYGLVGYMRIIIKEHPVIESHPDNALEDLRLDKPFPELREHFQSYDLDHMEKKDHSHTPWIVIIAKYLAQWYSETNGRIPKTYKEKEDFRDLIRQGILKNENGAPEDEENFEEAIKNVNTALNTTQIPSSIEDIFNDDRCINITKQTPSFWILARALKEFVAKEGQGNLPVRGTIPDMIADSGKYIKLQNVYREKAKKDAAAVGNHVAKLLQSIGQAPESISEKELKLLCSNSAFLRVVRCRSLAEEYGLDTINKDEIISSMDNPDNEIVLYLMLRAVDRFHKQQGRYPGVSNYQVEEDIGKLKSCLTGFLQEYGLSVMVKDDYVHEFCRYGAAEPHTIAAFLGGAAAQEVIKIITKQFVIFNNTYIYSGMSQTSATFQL
INS-1E GSIS act: primary screen for activators of insulin secretion dependent on glucose, INS-1E cells, GLuc reporter luminescence; 0.61% of 370,000 active; activation, % at 16.6 µM; INS-1E GLuc reporter insulin secretion, 2-3 h; AID 743287;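 active means lowest replicate activation of at least 40%, so every replicate reaches that level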;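 further: 0% = median of neutral control wells and 100% = median of IBMX positive control wells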
* hit, by the source's call; u = inconclusive; x = not tested or not shown. Rows were chosen to be rich in hits. Some 1.9% of all compounds tested hit in one or more screens of this group.

SMILES	Bfl-1 A1 inh	dFosB activator	Vif imaging	Neddyl block	INS-1E GSIS act
CCNc1nc(NOC)nc(OCC#N)n1	0	-3	4	1	47*
C[C@H]1[C@@H](c2ccccc2)Oc2c(Cl)cccc2S(=O)(=O)N1C	x	x	x	x	122*
COc1ccc(C(=O)Nc2c(Cl)cc(Cl)cc2C(=O)N2CCOCC2)cc1	1	1	65*	0	-2
C[C@H](CO)N1C[C@H](C)[C@@H](CN(C)Cc2ccccc2)Oc2ccc(NS(=O)(=O)c3ccc(Cl)cc3)cc2C1=O	x	x	x	x	-9
COc1cc(OC)cc(C(=O)N(CN2CCCC2=O)c2ccccc2OC)c1	0	3	54*	0	x
CCCC(=O)OCCNc1cc(Sc2nccn2C)c2nonc2c1[N+](=O)[O-]	0	-3	5	-5	162*
CCCNC(=O)c1cc(S(=O)(=O)N2CCc3ccccc32)cn1C	0	2	x	0	-21
COc1ccc(-c2n[nH]c(C(F)(F)F)c2-c2cc3ccccc3o2)c(O)c1	0	0	0	43*	31
Cc1ccc2nc(CSc3nc(C)cc(C)c3C#N)[nH]c2c1	1	-19	-4	48*	x
COc1ccccc1NC(=O)Cn1c(O)c(N=NC(=O)c2ccccc2O)c2ccccc21	0	70*	116*	-19	-6
C[C@H]1CN(C)C(=O)c2cccc(NS(C)(=O)=O)c2O[C@H]1CN(C)C	x	x	x	x	18
CCOc1ccc(CCNC(=O)COC(=O)CSc2ccccc2C)cc1OCC	0	-9	22	-2	57*
CN(C)CC(=O)N[C@@H]1CC[C@@H](CCNC(=O)C2CC2)O[C@H]1CO	x	x	x	x	-4
CCOC(=O)c1cc(-c2ccncc2)nc2c1c(C)nn2-c1ccccn1	-2	-89	u	28	66*
C[C@@H]1CN([C@H](C)CO)C(=O)c2cc(-c3cccnc3)cnc2O[C@H]1CN(C)C(=O)NC1CCCC1	x	x	x	x	10
COc1cccc(S(=O)(=O)N[C@@H]2CC[C@@H](CC(=O)NCc3ccccc3)O[C@H]2CO)c1	x	x	x	x	12
NC(COCc1ccccc1)c1csc(Nc2ccc(C(F)(F)F)cn2)n1 (stereo unspecified)	x	x	-2	9	254
Cc1cc(S(=O)(=O)N2CCOCC2)ccc1OCC(=O)N1CCCC1	1	5	65*	-13	-4
c1ccc2c(NCC3CCCO3)nc(N3CCCCC3)nc2c1 (stereo unspecified)	1	-9	-6	18	45*
CCC(=O)N1CC2(C1)[C@H](c1ccccc1)[C@@H](CO)N2Cc1cccc(Cl)c1	x	x	x	x	7
Cn1cnc([N+](=O)[O-])c1S(=O)(=O)Oc1ccccc1	x	-2	-3	-24	54*
COc1ccc(NC(=O)N[C@H]2C=C[C@@H](CC(=O)NC3CCC3)O[C@H]2CO)cc1	x	x	x	x	14
O=C(C[C@H]1CC[C@@H]2[C@H](COC[C@H](O)CN2C(=O)c2ccc3c(c2)OCO3)O1)NC1CCCC1	x	x	x	x	11
COc1ccc(Nc2nc(N3CCCC3)c3ccccc3n2)cc1	0	59*	24	12	x
O=C(O)COc1ccccc1/C=C1\C(=O)Nc2ccc(Br)cc21	5.3*	-11	-2	-9	2
SMILES	Bfl-1 A1 inh	dFosB activator	Vif imaging	Neddyl block	INS-1E GSIS act
C/C=C/c1ccc(O)c(OC)c1	0	-4	-12	7	x
C[C@@H]1CCCCO[C@H](CN(C)C(=O)CCCN(C)C)[C@@H](C)CN([C@H](C)CO)C(=O)c2cc(NC(=O)CCCN(C)C)ccc2O1	x	x	x	x	18
Cc1cc(Nc2ccc3c(c2)OCCO3)c2ccccc2n1	1	7	1	-8	21
O=C(C[C@@H]1CC[C@H]2[C@@H](COC[C@@H](O)CN2CC2CCCCC2)O1)NCC1CC1	x	x	x	x	7
CCOC(=O)c1csc(-c2ccc(OC)c(OC)c2)n1	0	-9	0	-33	50*
C[C@H](CO)N1C[C@H](C)[C@@H](CN(C)Cc2ccc(C(=O)O)cc2)Oc2ccc(NC(=O)Nc3ccc(F)cc3)cc2CC1=O	x	x	x	x	-1
Cc1nn(Cc2c(Cl)cccc2Cl)c(C)c1NC(=O)c1cn(-c2ccccc2)nc1-c1ccccc1	13*	-4	2	-4	x
CC(=O)c1cccc(NC(=O)c2ccc(N(Cc3ccccc3C)S(C)(=O)=O)cc2)c1	0	-9	-10	-2	-2
C(=N\Nc1nc2ccccc2[nH]1)/c1ccc2c(c1)OCO2	x	3	-1	17	-6
CCn1c(SCc2ccc(C(=O)Nc3nccs3)cc2)nnc1-c1ccc(N)cc1	0	3	54*	2	12
N#Cc1ccc(CSc2nnc(NC(=O)CCc3nc4ccccc4c(=O)[nH]3)s2)cc1	0	u	3	5	-1
CCOc1ccc(OCCC(=O)N(CCC2=CCCCC2)c2c(N)n(Cc3ccccc3)c(=O)[nH]c2=O)cc1	1	-3	1	5	-3
Cc1ccc(S(=O)(=O)NCc2csc(-c3cccs3)n2)cc1	0	-11	-5	0	48*
CCOc1ccc2oc(C(=O)NCc3ccccc3CN3CCCC3)c(C)c2c1	0	-2	2	52*	x
CC(C)C#Cc1ccc([C@H]2[C@@H](CO)N3C(=O)CN(S(=O)(=O)c4ccccc4)C[C@H]23)cc1	x	x	x	x	-18
CCN(CC(=O)Nc1cc(Cl)ccc1C)CC(=O)NC1CC1	x	x	-7	0	x
CCC(=O)N[C@@H]1CC[C@H](CC(=O)OC)O[C@@H]1CO	x	x	x	x	7
COc1cccc(C2c3[nH]c4ccccc4c3C[C@H]3C(=O)N(C4CCN(Cc5ccccc5)CC4)CC(=O)N23)c1 (stereo partly specified)	u	38*	-8	-10	-15
COc1ccc(-c2nnc(SCC(=O)Nc3cc(C)on3)n2C)cc1OC	0	-6	-2	-5	65*
CC1CN(c2ccc([N+](=O)[O-])c(NCCOc3ccc(Cl)cc3)c2)CC(C)N1 (stereo unspecified)	2	37*	-2	-36	-34
COC(=O)C(C(=O)OC)C(c1ccccc1)C(C(=O)c1ccccc1)[N+](=O)[O-] (stereo unspecified)	-1	-6	53*	-1	-14
O=C(Nc1ccc(N2CCCC2)cc1)c1cc(Br)ccc1Cl	0	52*	-1	12	x
C[C@H](CO)N1C[C@H](C)[C@@H](CN(C)CC2CC2)Oc2c(NC(=O)C3CCCCC3)cccc2C1=O	x	x	x	x	-7
COc1ccc(/C=N/Nc2ccc(C(F)(F)F)cc2[N+](=O)[O-])cc1	2	3	x	2	45*
COc1ccc(NC(=O)Nc2ccc3c(c2)CC(=O)N([C@H](C)CO)C[C@H](C)[C@@H](CN(C)CC2CC2)O3)cc1	x	x	x	x	-2
C(=C/c1nccc2c1[nH]c1ccccc12)/c1ccc2c(c1)OCO2	x	64*	72*	x	16
COc1ccc2c3c([nH]c2c1)[C@H](CO)N(Cc1ccccc1OC)CC31CN(C)C1	x	x	x	x	-6
CCCCN=c1scc(-c2ccc3c(c2)NC(=O)CO3)n1N=C1CCCC1	0	-11	-17	0	x
NC(=O)NC(CCC(=O)O)C(=O)O (stereo unspecified)	0	-3	65*	-9	0
